An excerpt weighted towards active compounds, which were near 1.1% of everything screened.
Eya2 inh – blocks the phosphatase activity of human Eya2; O00167; Potency, µM (doses to about 76.9 µM), inactives show top-dose activity, negative = inhibition, most hits filed as inhibitors; hit rate 0.006% among 330,000; recombinant Eya2, OMFP fluorescence dephosphorylation (OMFP is methylfluorescein phosphate); further: on the % scale 0 is the no-effect control and ±100 the full control effect
Target sequence (O00167 whole entry, looked up): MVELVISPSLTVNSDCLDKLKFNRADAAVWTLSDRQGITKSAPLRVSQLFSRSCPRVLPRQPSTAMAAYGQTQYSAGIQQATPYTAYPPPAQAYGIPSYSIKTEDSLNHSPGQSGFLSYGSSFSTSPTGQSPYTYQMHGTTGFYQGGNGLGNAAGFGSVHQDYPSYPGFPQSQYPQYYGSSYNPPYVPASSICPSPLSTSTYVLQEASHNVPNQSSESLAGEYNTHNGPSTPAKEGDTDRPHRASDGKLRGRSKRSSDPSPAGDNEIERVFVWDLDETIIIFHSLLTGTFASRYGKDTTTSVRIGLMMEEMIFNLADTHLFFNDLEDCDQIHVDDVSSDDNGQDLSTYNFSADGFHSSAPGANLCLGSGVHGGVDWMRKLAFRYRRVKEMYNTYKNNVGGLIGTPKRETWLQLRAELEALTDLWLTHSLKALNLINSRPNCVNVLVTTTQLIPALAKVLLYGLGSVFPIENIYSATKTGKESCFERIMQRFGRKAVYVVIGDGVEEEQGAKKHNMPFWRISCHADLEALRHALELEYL
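Eya2 (0.2 uM) preincubated 10 min at ambient with compound, then OMFP substrate added at 50 uM; 10 min reaction in 50 mM HEPES pH 7.5, 50 mM NaCl, 5 uM MgCl2, 0.05% BSA, 1 mM DTT. Fluorescence read at Ex 485/Em 525 nm.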
ALOX12 inh – ALOX12 (human) lipoxygenase inhibition; P18054; purified 12hLO, xylenol orange hydroperoxide absorbance; Potency, µM (titrated, usually from 108 µM), inactives show top-dose activity change, negative = inhibition, most hits filed as inhibitors; hit rate 1.1% among 580,000; AID 1671190; further: on the % scale 0 is the no-effect control and ±100 the full control effect
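Purified human 12hLO at 150 nM in 25 mM Hepes, 0.01% Triton X-100, pH 7.0, preincubated 15 min at room temperature with compound. Reaction started with 40 uM arachidonic acid, 30 min at room temperature. Hydroperoxide measured by Fe-xylenol orange, 573/405 nm absorbance ratio.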
USP2a inh – inhibitors of human ubiquitin-specific protease USP2a; O75604; Potency, µM (series often up to 38.3 µM), for inactives: top-dose activity change, negative = inhibition, hits mostly inhibitors; USP2 core, Ub-CHOP2 coupled fluorogenic reporter, 485/531; hit rate 0.01% among 330,000; AID 463254;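 further: plate controls were DMSO wells for no effect and full inhibition by NEM control for full effect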
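Cell-free coupled assay: 10nM USP2 core preincubated 30min RT with compound in Tris-HCl pH 8.0/CaCl2/CHAPS buffer, then 25nM Ub-CHOP2 and 25nM reporter substrate; fluorescence (Ex 485/Em 531) read after 60min RT, normalized to NEM inhibition, concentration-response curves fitted.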
TSG101-PTAP inh – blocks PTAP/TSG101 interaction to inhibit HIV-1 budding | 340,000 tested, under 10 active | Fluorescence polarization, FITC-PTAP peptide / Tsg101 binding | AID 493005 | Q99816 | Potency, µM (titrated, usually from 115 µM), without a hit: at the top dose activity change, negative = inhibition, actives largely listed as inhibitors; active means well fitted inhibition curve with a large enough effect in the main read-out, with a control signal flat, not every such curve was filed as active; inconclusive means small, poorly fitted or top-dose-only effect, or effect the other way, or a change in a side signal; inactive means no such curve, though single readings can be large or run the other way; further: % of control where 0% means no effect
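FP read-out: FITC-PTAP peptide, 50 nM final, binding Tsg101 binding domain, 10 uM final; 20 min, r.t.; 10 mM HEPES pH 7.5, 0.15 M NaCl, 0.01% Tween 20, 3 mM EDTA, 0.1 mM TCEP.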
* = called active by the depositor; ? = inconclusive; . = no result given; ! = a repeat was not active; [ ] = dose if it differs, or a comment. Unless noted, the call rests on the fitted dose curve; in most records, active means well fitted curve in the direction sought with a large enough effect; inconclusive means small, poorly fitted or top-dose-only effect, or another doubt; inactive means no such curve, though single readings can be large; an effect the other way counts as inactive or inconclusive. Potency means the concentration at half of the fitted maximal effect.

SMILES	Eya2 inh	ALOX12 inh	USP2a inh	TSG101-PTAP inh
Cc1ccc(Cl)cc1NC(=O)C(C)NS(=O)(=O)c1ccc2c(c1)CCN2C(=O)N1CCCC1 (stereo unspecified)	.	-1%	.	.
CCCCCCC12C(=Cc3cc4c(cc31)OCCO4)c1cc(OC)c(OC)cc1C(CC(=O)O)N2C(=O)OC (stereo unspecified)	.	40µM*	.	.
CCOC(=O)C1(CCOc2ccccc2)CCN(Cc2cccc(OC)c2O)CC1	-13%	7.1µM*	-2%	5%
CCOC(=O)c1ccc(CC(=O)c2oc3cc(O)ccc3c2C)o1	32%	16µM*	3%	-4%
CCOC(=O)C1(Cc2cccc(C(F)(F)F)c2)CCN(Cc2cn(CC)nc2C)CC1	.	80%	.	.
Cc1ccsc1CNCCN(C)C	.	-22%	.	.
CCN(CC)c1ccc(NS(=O)(=O)c2ccc(C(C)C)cc2)cc1C(=O)O	.	-28%	.	.
COc1ccccc1C(=O)N1CC(CNC(=O)C2CC2)C2(C1)CN(c1ccccc1)C2 (stereo unspecified)	.	-6%[176 µM]	.	.
CC(C)NCC1(COc2ccccc2)C[C@@H](O)[C@@H](O)C1 (stereo partly specified)	.	12%[176 µM]	.	.
COc1ccc(NC(=O)CN(C)C(=O)c2cc(-c3ccco3)nc3ccccc23)cc1	-28%	?	-2%	-5%
O=S1(=O)CCC(N=Cc2cc(Br)ccc2O)C1 (stereo unspecified)	2%	28µM*	1%	-1%
COc1ccc(-c2ccc3ncc(Nc4cc(F)cc(N5CCOCC5)c4)n3n2)cc1OC	.	14%	.	.
Cc1cccc(NC(=S)NCC2(C)CCCC3(C)c4ccc(C(C)C)cc4CCC23)c1 (stereo unspecified)	.	16µM*	.	.
O=C(O)Cn1cc(C(=S)N2CCOCC2)c2ccccc21	5%	10µM*	-1%	-3%
CNCc1ccncc1	.	0.33µM*	.	.
O=C(O)c1cc(C(=O)O)cc(-c2ccc(/C=c3/sc4nc5ccccc5n4c3=O)o2)c1	8%	.	9%	6%
COc1ccc(/C=N/Nc2ccc(C(=O)O)cc2)c(OC)c1OC	9%	0%	-2%	-4%
CCCCCCC12C(=Cc3cc4c(cc31)OCCO4)c1cc(OC)c(OC)cc1C(CC(=O)OC)N2C(=O)OC (stereo unspecified)	.	-23%	.	.
COc1ccc(/C=C2\S/C(=N/S(=O)(=O)c3cccs3)NC2=O)cc1	1%	40µM*	-1%	-12%
NC(=O)c1c(NC(=S)Nc2ccccc2)sc2c1CCCC2	-3%	35µM*	-2%	-3%
OC(c1ccccc1)(c1ccccc1)C1CCN(CCCOc2cc(F)cc(F)c2)CC1	.	-25%	.	.
O=C1Cc2c(-c3ccccc3OCc3ccccc3)n[nH]c2CN1Cc1ccccc1	.	52%[176 µM]	.	.
O=C(O)c1ccccc1NS(=O)(=O)c1cccc(C(F)(F)F)c1	8%	-25%	-1%	-1%
COCCn1c(C2CC(=O)N(c3cc(Cl)ccc3OC)C2)nc2ccccc21 (stereo unspecified)	.	-4%	.	.
Cc1ccc(C(=O)Nc2nnc(NC(=S)Nc3ccccc3)s2)cc1	7%	40µM*	0%	-4%
SMILES	Eya2 inh	ALOX12 inh	USP2a inh	TSG101-PTAP inh
CCN(CC)c1ccc(C(=C2C=CC(=[N+](CC)CC)C=C2)c2ccccc2)cc1	.	22µM*	.	-2%
Cc1ccc(NC(=O)c2cc(N3C(=O)C=CC3=O)ccc2N2CCOCC2)cc1	4%	10µM*	0%	1%
COc1ccc(Nc2nc3ccccc3nc2NS(=O)(=O)c2cccc(Cl)c2)c(OC)c1	.	13%	.	.
CCNC(=O)N[C@H]1C[C@@H](Cc2cc(COc3ccccc3)on2)C1(C)C	.	5%[176 µM]	.	.
COCCN=c1scc(-c2ccco2)n1/N=C/c1ccc(O)c(O)c1O	-1%	?	-9%	1%
Cc1cc(N2C(=O)C(O)=C(C(=O)c3ccco3)C2c2cccc(O)c2)no1 (stereo unspecified)	3%	?	0%	-6%
COC(=O)c1cc(OC(C)C)ccc1NC(=O)[C@@]1(Sc2ccc(OC)cc2)CC(=O)N[C@@H]1c1ccc(OC)cc1	.	3%	.	.
C=CCOc1c(Br)cc(/C=C2/C(=O)ON=C2C)cc1OC	-8%	16µM*	0%	0%
Cc1cc(C)c(CN2CCC3(Cc4ccccc4CNC3=O)C2)c(C)c1 (stereo unspecified)	.	1µM*	.	.
CCCOc1ccc(-c2cc(C(=O)O)c3cc(C)ccc3n2)cc1	.	-24%	.	.
S=c1[nH]nc(CSc2nc3ccccc3s2)n1Cc1ccccc1	7%	?	1%	-1%
O=C(NC1CCCCC1)C(c1ccc(-c2ccccc2)cc1)n1c(=O)c(-c2ccco2)nc2ccccc21 (stereo unspecified)	.	45µM*	.	.
S=c1[nH]nc(Nc2ccccc2Cl)s1	-3%	32µM*	2%	-1%
COc1ccc(/C=C/CN2CCC(n3nccc3NC(=O)C3CC3)CC2)cc1	8%	25µM*	-2%	-2%
Cn1nnc(NC(=S)NC(=O)c2cccc3ccccc23)n1	4%	0.63µM*	0%	0%
COc1ccc(NC(=S)NC(=O)Cc2ccccc2)cc1	-7%	82%	0%	-5%
O=C(NC(=S)Nc1ccccc1N1CCCC1)c1cccs1	8%	-30%	0%	-3%
COc1cccc2cc(S(=O)(=O)c3cc(F)cc(F)c3)c(=O)oc12	.	0%	.	.
Cc1cc(NC2=CC(=O)C(=O)c3ccccc32)no1	.	40µM*	.	-1%
O=C(c1ccc(F)cc1)N1CCN(Cc2ccccc2)CC1	?	69%	-1%	0%
CCOc1ccc(NC(=O)CSC2=C(C#N)C(c3ccccc3Cl)C(C(C)=O)=C(C)N2)cc1 (stereo unspecified)	.	32µM*	.	.
Cc1ccc(NC(=O)C2=C(c3ccccc3)NC(=S)NC2c2ccc(Cl)cc2)cc1 (stereo unspecified)	.	35µM*	.	.
COc1ccc(OC)c(S(=O)(=O)Nc2ccc(-c3ccc(N4CCC(C)CC4)nn3)cc2)c1	.	8.9µM*	.	.
COc1ccc(Nc2nc(C)c(C(C)=O)s2)cc1	.	45µM*	.	.
N#Cc1ccc(CN2CCc3nc(C(=O)Nc4cccc(C(F)(F)F)c4)oc3CC2)cc1	.	13%	.	.
SMILES	Eya2 inh	ALOX12 inh	USP2a inh	TSG101-PTAP inh
Oc1ccc(CN2CC(CNc3ccccc3)C3(C2)CN(c2ccccc2)C3)cc1 (stereo unspecified)	.	63µM*	.	.
N#Cc1c(NC(=O)CNc2ccccc2C(=O)NCC(F)(F)F)sc2c1CCCCC2	.	-27%	.	.
COc1ccc(-c2cc(OC)c3ccccc3n2)cc1	0%	45µM*	2%	-2%
CCOc1cc(/C=C/C(=O)c2ccc(C)cc2)cc(Cl)c1O	.	22µM*	.	.
Cc1ccc(SCC(=O)Nc2cccc(C)c2)cc1	-2%	2%	5%	2%
CC1(C)CC(C(N)=S)CCO1 (stereo unspecified)	10%	0%	1%	-4%
O=C(c1ccccc1Cl)N1CCC(c2nn(-c3ccc(Cl)cc3)c(=O)[nH]2)CC1	.	35µM*	.	.
CNC(=O)c1cc(-c2ccc(OC)c(OC)c2)cc2c1OCCN2Cc1cccnc1	.	-1%[176 µM]	.	.
CCS(=O)(=O)c1ccc(Cc2ccc(S(=O)(=O)CC)cc2)cc1	.	8.9µM*	.	.
Cc1ccc(C(=O)/C=C/c2ccc(-c3cccc(Cl)c3Cl)o2)cc1	.	14µM*	.	.
COC(=O)c1c(C)[nH]c(C(=O)Cn2nnc(-c3ccc(C(C)C)cc3)n2)c1C	.	-2%	.	.

High-throughput results as filed in PubChem.
